Results: PubChem BioAssay (EPA / NIEHS)
“And” between values parts separate entries of the source, which are not always exact repeats. Equal entries are not always repeated. The source made the active and inactive calls. The calls were made as follows: active = hit-call score of the fitted dose curve at least 0.9, where 1 is the maximum; inactive = score below 0.9.

Experiments:
[1] = read-out: Collagen I, COL1A1 (gene 1277); assay: BSK_MyoF_CollagenI: BioMAP Diversity Plus: MyoF Assay for Collagen I Biomarker Activity (AID 2284238); conditions: primary human lung fibroblasts
Procedure, shortened: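 Measured by ELISA: Collagen I from human lung fibroblasts 24 h after compound addition, analysed for signal gain with DMSO as baseline; overt toxicity read from SRB staining of parallel cultures at the same time.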

[2] = read-out: Collagen III, COL3A1 (gene 1281); assay: BSK_MyoF_CollagenIII: BioMAP Diversity Plus: MyoF Assay for Collagen III Biomarker Activity (AID 2284239); conditions: primary human lung fibroblasts
Procedure, shortened: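 Multiplexed cell assay in lung fibroblasts, harvested at 24 h post-dose. Collagen III detected by ELISA, with positive-direction fitting relative to DMSO vehicle.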

[3] = read-out: Interleukin 17F (IL17F), IL17F (gene 112744); assay: BSK_BT_xIL17F: BioMAP Diversity Plus: BT Assay for Interleukin 17F (IL17F) Biomarker Activity (AID 2284243); conditions: primary human B cells with PBMC
Procedure, shortened: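 Luminex readout of IL-17F secretion, 24 h; cells: human B cells with PBMC; positive-direction analysis, DMSO control.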

[4] = read-out: Actin alpha 1 (ACTA1), ACTA1 (gene 58); assay: BSK_MyoF_ACTA1: BioMAP Diversity Plus: MyoF Assay for Actin alpha 1 (ACTA1) Biomarker Activity (AID 2284244); conditions: primary human lung fibroblasts
Procedure, shortened: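 Cells were exposed to chemical for 24 h before a-SMA levels were quantified by ELISA in human lung fibroblasts. Increases were fitted against DMSO as negative control; parallel SRB staining (0.1% after 10% TCA fixation, 560 nm) assessed cytotoxicity.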

[5] = read-out: Interleukin 2 (IL2), IL2 (gene 3558); assay: BSK_BT_xIL2: BioMAP Diversity Plus: BT Assay for Interleukin 2 (IL2) Biomarker Activity (AID 2284245); conditions: primary human B cells with PBMC
Procedure, shortened: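 The BT system combines human B cells with peripheral blood mononuclear cells. Twenty-four hours after chemical dosing, secreted IL-2 was measured with xMAP bead technology, and responses were analyzed as increases over DMSO controls.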

[6] = read-out: Basic fibroblast growth factor (bFGF), FGF2 (gene 2247); assay: BSK_MyoF_bFGF: BioMAP Diversity Plus: MyoF Assay for Basic fibroblast growth factor (bFGF) Biomarker Activity (AID 2284246); conditions: primary human lung fibroblasts
Procedure, shortened: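 Chemicals are added to human lung fibroblast cultures and incubated 24 h. bFGF is then measured by ELISA, while parallel cultures receive SRB staining for total protein as a cytotoxicity check. Data are fitted upward against DMSO.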

[7] = read-out: Collagen IV, COL4A1 (gene 1282); assay: BSK_MyoF_CollagenIV: BioMAP Diversity Plus: MyoF Assay for Collagen IV Biomarker Activity (AID 2284247); conditions: primary human lung fibroblasts
Procedure, shortened: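 Human lung fibroblast system, 24 h chemical exposure. Endpoint: Collagen IV by ELISA, upward fit vs DMSO.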

[8] = CCTE_Mundy_HCI_Cortical_NOG_BPCount: CCTE's Neurite Outgrowth Assay in rat cortical cells for Branch Point Count, Mundy Lab (AID 2284237)
Procedure, shortened: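 Measured 50.33 h after dosing, this morphology endpoint uses rat primary cortical cultures labelled for betaIII-tubulin. Branch points are quantified by high-content imaging, with DMSO as negative control and baseline.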

[9] = CCTE_Mundy_HCI_hNP1_Casp3_7: CCTE's Caspase-Glo 3/7 Assay in human neuroprogenitor cells for Apoptosis, Mundy Lab (AID 2284240)
Procedure, shortened: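 Apoptosis is scored by activated caspase-3/7 luminescence in WA09-derived neural progenitor cells, measured 26.5 h after chemical dosing. Values represent gain of signal relative to DMSO vehicle.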

[10] = read-out: Collagen I, COL1A1 (gene 1277); assay: BSK_hDFCGF_CollagenI: BioMAP Diversity Plus: hDFCGF Assay for Collagen I Biomarker Activity (AID 2284250); conditions: primary human foreskin fibroblasts
Procedure, shortened: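 Collagen I ELISA, primary human foreskin fibroblasts, 24 h chemical exposure, DMSO = negative control/baseline, positive fitting direction.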

Measured: AC50

CCn1c2ccccc2c2cc(N)ccc21
not listed: [8] | [9] | [10]
inactive: all other assays above

CC(=O)Nc1ccccc1O
active: [2] 0.016 µM
not listed: [8] | [9] | [10]
inactive: all other assays above

N#Cc1ccc(CC(=NNC(=O)Nc2ccc(OC(F)(F)F)cc2)c2cccc(C(F)(F)F)c2)cc1
not listed: [10]
inactive: all other assays above

CCCCCCCCCC=O
active: [7] 7.8 µM
not listed: [8] | [9] | [10]
inactive: all other assays above

C=C(C)C(=O)O[C@H]1C[C@@H]2CC[C@@]1(C)C2(C)C
active: [1] 29.2 µM | [2] 31.9 µM | [4] 33.1 µM | [6] 31.3 µM | [7] 25 µM
inactive: [3] | [5]

O=C1CCCCCCCCCCCCCCO1
inactive: [6] | [7]
active: [1] 8.87 µM | [2] 20 µM | [3] 31.2 µM | [4] 13.9 µM | [5] 32.9 µM

CC(C)c1ccc(C(C)C)cc1
not listed: [8] | [9] | [10]
inactive: all other assays above

O=C(O)C[C@H](O)C[C@H](O)/C=C/c1c(C2CC2)nc2ccccc2c1-c1ccc(F)cc1
inactive: [1] | [6] | [7]
active: [2] 2.16 µM | [3] 3.26 µM | [4] 1.37 µM | [5] 5 µM

CC(=O)/C=C/C1=C(C)CCCC1(C)C
not listed: [8] | [9] | [10]
inactive: all other assays above

Cc1ccc2n[nH]nc2c1
not listed: [8] | [9] | [10]
inactive: all other assays above

CC(C)Oc1ccccc1O
not listed: [8] | [9] | [10]
inactive: all other assays above

CC(C)(COC(=O)c1ccccc1)COC(=O)c1ccccc1
not listed: [8] | [9] | [10]
inactive: all other assays above

COC(=O)c1ccc(C)cc1
not listed: [8] | [9] | [10]
inactive: all other assays above

Cc1ccc(Nc2ccc(O)c3c2C(=O)c2ccccc2C3=O)cc1
not listed: [8] | [9] | [10]
inactive: all other assays above

c1ccc2sc(SN(C3CCCCC3)C3CCCCC3)nc2c1
active: [4] 5.57 µM
not listed: [8] | [9] | [10]
inactive: all other assays above

CN(C)C(=N)N=C(N)N
inactive: [8] | [9]

BrC1CCC(Br)C(Br)CCC(Br)C(Br)CCC1Br (configuration not stated)
inactive: [1] | [2] | [4] | [6] | [7]
active: [3] 25 µM | [5] 25.2 µM

O=[N+]([O-])c1cc(C(F)(F)F)ccc1Cl
not listed: [8] | [9] | [10]
inactive: all other assays above

CNC[C@H](O)c1cccc(O)c1
active: [2] 0.016 µM
not listed: [8] | [9] | [10]
inactive: all other assays above

CCCCC/C=C/C=C/C=O
active: [1] 32.4 µM | [2] 32.2 µM | [3] 30.7 µM | [4] 31.6 µM | [5] 31.4 µM | [6] 36.8 µM | [7] 10.5 µM

CCCCCCCCC=O
not listed: [8] | [9] | [10]
inactive: all other assays above

O=C(O)c1cn(C2CC2)c2cc(N3CCNCC3)c(F)cc2c1=O
not listed: [8] | [9] | [10]
inactive: all other assays above

CC(=O)O[C@]1(C(C)=O)CC[C@H]2[C@@H]3C[C@H](C)C4=CC(=O)CC[C@]4(C)[C@H]3CC[C@@]21C
active: [3] 10 µM
not listed: [8] | [9] | [10]
inactive: all other assays above

O=C(O)c1cn(-c2ccc(F)cc2)c2cc(N3CCNCC3)c(F)cc2c1=O
not listed: [8] | [9] | [10]
inactive: all other assays above

O=C1OC2(c3cc(Br)c(O)c(Br)c3Oc3c2cc(Br)c(O)c3Br)c2c(Cl)c(Cl)c(Cl)c(Cl)c21
inactive: [3] | [5]
active: [1] 3.89 µM | [2] 4.52 µM | [4] 5.23 µM | [6] 11.9 µM | [7] 2.72 µM

C[C@H]1C[C@@H]2[C@H]([C@@H](O)C[C@@]3(C)[C@H]2CC[C@]3(O)C(=O)CO)[C@@]2(C)C=CC(=O)C=C12
inactive: [10]

CCc1c(C)cc(N)c(CC)c1N
not listed: [8] | [9] | [10]
inactive: all other assays above

C=CCOC(=O)CCC1CCCCC1
inactive: [10]

Nc1cc([N+](=O)[O-])ccc1O
inactive: [10]

Cc1cc(C2(c3cc(C)c(O)cc3C)OS(=O)(=O)c3ccccc32)c(C)cc1O
inactive: [10]

Nc1cc([N+](=O)[O-])ccc1Cl
not listed: [8] | [9] | [10]
inactive: all other assays above

OC[C@H]1O[C@H](O[C@]2(CCl)O[C@H](CCl)[C@@H](O)[C@@H]2O)[C@H](O)[C@@H](O)[C@H]1Cl
inactive: [10]

COc1cc(C=O)ccc1OC(=O)C(C)C
inactive: [10]

C#C[C@]1(O)CC[C@H]2[C@@H]3CCC4=Cc5oncc5C[C@]4(C)[C@H]3CC[C@@]21C
active: [2] 28.1 µM | [3] 25.3 µM | [5] 28.6 µM | [6] 30.8 µM
inactive: [1] | [4] | [7]

OC1OC[C@@H](O)[C@H](O)[C@H]1O (some centres not stated)
inactive: [10]

CC[Si](OC(C)=O)(OC(C)=O)OC(C)=O
inactive: [10]

c1ccc2c(c1)c1cccc3ccc4cccc2c4c31
active: [3] 20 µM | [7] 0.0413 µM
inactive: [1] | [2] | [4] | [5] | [6]

CCCCC(CC)COCCC#N (configuration not stated)
not listed: [8] | [9] | [10]
inactive: all other assays above

Cc1ccc(O)c(C(C)(C)C)c1
inactive: [3] | [5] | [7]
active: [1] 35.4 µM | [2] 30.3 µM | [4] 30.9 µM | [6] 36.1 µM

CC1CCC(C(C)CS)CC1S (configuration not stated)
active: [1] 5.96 µM | [2] 9.71 µM | [4] 9.28 µM | [6] 7.89 µM | [7] 11.8 µM
inactive: [3] | [5]

O=C=NC1CCC(CC2CCC(N=C=O)CC2)CC1 (configuration not stated)
not listed: [8] | [9] | [10]
inactive: all other assays above

CCC(=O)OCc1ccccc1
inactive: [10]

CC1COc2ccccc2N1C(=O)C(Cl)Cl (configuration not stated)
inactive: [3] | [5] | [6]
active: [1] 14.4 µM | [2] 29.6 µM | [4] 20 µM | [7] 2.33 µM

C=C[Si](OCC)(OCC)OCC
not listed: [8] | [9] | [10]
inactive: all other assays above

CCCCCCCCCCCCCCCCCC(=O)OCC(CC)CCCC (configuration not stated)
not listed: [8] | [9] | [10]
inactive: all other assays above

O=P(c1ccccc1)(c1ccccc1)c1ccccc1
not listed: [8] | [9] | [10]
inactive: all other assays above

CC(=O)OCCC(C)CC(C)(C)C (configuration not stated)
inactive: [10]

NCCNCCN
inactive: [10]

CN(CCOc1ccc(CC2SC(=O)NC2=O)cc1)c1ccccn1 (configuration not stated)
inactive: [2] | [3] | [4] | [5] | [6]
active: [1] 0.016 µM | [7] 0.111 µM

CC(=O)[C@H]1CC[C@H]2[C@@H]3CC=C4C[C@@H](O)CC[C@]4(C)[C@H]3CC[C@]12C
active: [10] 5.65 µM and 9.87 µM

CCCCC(CC)COC(=O)/C=C\C(=O)OCC(CC)CCCC (configuration not stated)
active: [5] 20 µM
not listed: [8] | [9] | [10]
inactive: all other assays above
